{"source": "PubChem BioAssay (NCATS)", "note": "Results filed as inconclusive are left out. Values without a mark were called inactive. The call rests on the fitted dose curve; in most records, active means well fitted inhibition curve with a large enough effect; inconclusive means small, poorly fitted or top-dose-only effect; inactive means flat fitted curve, though single readings scatter. On the % scale 0 is the no-effect control and ±100 the full control effect.", "data": [{"system": "astro", "test": "Drug repurposing screens with cells derived from glioblastoma tumor samples (AID 1345199); further: nearly all actives have a fitted effect of over 40% in size", "conditions": "viability, ATP luminescence, 48 h; series mostly up to 45.9 µM; activity, negative = cell killing: at the top concentration", "method_in_brief": "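Primary testing used CD133+ neurospheres from four GBM patients, seven concentrations, 48 h exposure and ATP-based viability; confirmation added three slower-growing patient lines.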", "values": [{"compound": "Cc1nc(NS(=O)(=O)c2ccc(N)cc2)nc(C)c1Br", "activity, negative = cell killing": "-12%"}, {"compound": "Cc1ccc(S(=O)(=O)O)cc1C", "activity, negative = cell killing": "-16%"}, {"compound": "CCc1ccc(S(=O)(=O)O)cc1", "activity, negative = cell killing": "-16.5%"}, {"compound": "C=CC[N+]1([C@H]2C[C@H]3[C@@H]4CC[C@H]5C[C@H](O)[C@@H](N6CCOCC6)C[C@]5(C)[C@H]4CC[C@]3(C)[C@H]2OC(C)=O)CCCC1", "activity, negative = cell killing": "-9.21%"}, {"compound": "O=P(O)(O)OP(=O)(O)OP(=O)(O)O", "activity, negative = cell killing": "-8.91%"}, {"compound": "CN1C(C(=O)Nc2ccccn2)C(=O)c2sc(Cl)cc2S1(=O)=O", "note": "(stereo not given)", "activity, negative = cell killing": "-21.2%"}, {"compound": "Cc1ccc(S(=O)(=O)NCl)cc1", "activity, negative = cell killing": "-19.7%"}, {"compound": "CC/C=C\\C/C=C\\C/C=C\\CCCCCCCC(=O)O", "activity, negative = cell killing": "-4.66%"}, {"compound": "COC1[C@@H](O[C@@H]2O[C@H](C)[C@@H](O[C@H]3C[C@@](C)(O)[C@H](OC(=O)CC(C)C)[C@H](C)O3)[C@H](N(C)C)[C@H]2O)[C@@H](CC=O)C[C@@H](C)[C@@H](O)/C=C/C=C/C[C@@H](C)OC(=O)C[C@H]1OC(C)=O", "note": "(stereo not given in full)", "activity, negative = cell killing": "0.782% [at 21.2 µM]"}, {"compound": "CC(=O)N[C@@H]([C@@H](O)[C@H](O)[C@H](O)CO)[C@@H](O)CC(=O)C(=O)O", "activity, negative = cell killing": "-6.73%"}, {"compound": "CNC(=O)[C@H](Cc1c[nH]c2ccccc12)NC(=O)[C@@H](CC(=O)NO)CC(C)C", "activity, negative = cell killing": "-16.2%"}, {"compound": "CC(C)=CCC/C(C)=C/C=C/C(C)=C/C=C/C(C)=C/C=C/C=C(C)/C=C/C=C(C)/C=C/C=C(\\C)CCC=C(C)C", "activity, negative = cell killing": "-11.2%"}, {"compound": "FC(F)(F)C(F)(F)C(F)(F)C(F)(F)C(F)(F)C(F)(F)F", "activity, negative = cell killing": "-15.7%"}, {"compound": "CCCCC(CC)COS(=O)(=O)O", "note": "(stereo not given)", "activity, negative = cell killing": "-10.9%"}, {"compound": "CN(CCO)CC(O)Cn1cnc2c1c(=O)n(C)c(=O)n2C", "note": "(stereo not given) (tested in a mixture with another compound)", "activity, negative = cell killing": "-8.09%"}]}]}
